Screening results as filed in PubChem.
An excerpt weighted towards active compounds, which were near 1.1% of everything screened.
MOR-DOR ag = agonists of human mu-delta opioid receptor heterodimerization. P35372+P41143. hit rate 0.3% among 340,000. activation, % at 9.3 µM. cells, OPRM1-OPRD1 heterodimerization, luminescence; in the data active = activation above about 18%;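 note: 0% = vehicle-treated cells and 100% = reference agonist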
HTR5A ag ctr = counter-screen for OPRM1-OPRD1 agonists: human HTR5A agonism. P47898. HTR5A agonist assay, luminescence, cell-based. activation, % at 9.3 µM. hit rate 0.61% among 340,000; in the data active = activation mostly above about 9.5%, no sharp cut-off; inactive = mostly below about 7.6%;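 note: 0% = cells with vehicle only and 100% = reference agonist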
Target sequence (P47898 whole entry, looked up): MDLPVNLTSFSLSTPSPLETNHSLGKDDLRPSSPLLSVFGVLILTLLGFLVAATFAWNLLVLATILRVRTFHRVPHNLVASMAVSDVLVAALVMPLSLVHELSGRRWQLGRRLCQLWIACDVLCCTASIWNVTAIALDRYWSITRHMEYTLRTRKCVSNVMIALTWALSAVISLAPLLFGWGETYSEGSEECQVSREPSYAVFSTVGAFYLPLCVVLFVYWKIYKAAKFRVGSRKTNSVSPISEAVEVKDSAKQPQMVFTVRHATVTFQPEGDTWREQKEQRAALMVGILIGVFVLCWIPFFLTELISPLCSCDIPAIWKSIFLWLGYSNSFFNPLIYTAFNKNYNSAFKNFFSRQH
HTR5A inv ctr = counter-screen for OPRM1-OPRD1 inverse agonists: human HTR5A inverse agonism | inhibition, % at 9.3 µM | hit rate 0.083% among 340,000 | P47898 | HTR5A cell line, luminescence; in the data active = inhibition mostly above about 23%, no sharp cut-off; inactive = mostly below about 18%;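 note: 0% = cells with DMSO and 100% = no-cell wells with DMSO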
OPRM1-OPRD1 inv = mu-delta opioid heterodimer inverse agonism | hit rate 0.21% among 340,000 | cell-based MOR-DOR heterodimer luminescence | AID 504357 | P35372+P41143 | inhibition, % at 9.3 µM; in the data active = inhibition above about 22%, passing the limit was not always enough;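 note: 0% = cells with DMSO and 100% = wells without cells with DMSO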
An asterisk follows results filed as active; i = inactive.

SMILES	MOR-DOR ag	HTR5A ag ctr	HTR5A inv ctr	OPRM1-OPRD1 inv
CN1CCN(C(=S)SCc2nc(N)nc(Nc3ccc(F)cc3)n2)CC1	0	11*	-29	3
Cc1ccc(C(=O)Sc2cccccc2=O)cc1	-9	-10	34*	40*
CCOc1ccccc1Nc1nc2ccccc2n2cnnc12	-4	0	1	21
O=C(/C=C/c1cccc(Cl)c1)NCc1cccs1	-1	-3	-1	3
Cc1ccc(S(=O)(=O)Nc2ccc(NC(=O)Nc3cccc(C(F)(F)F)c3)cc2)cc1	28*	21*	-8	-144
COc1cc(C(=O)O/N=C2\C=CC(=O)C=C2C)cc(OC)c1OC	2	2	-6	-11
O=C(OCC(=O)N1CCCCC1)c1cc(=O)[nH]c2ccccc12	0	13*	17	0
CC(=O)Nc1nc2n(n1)C(c1ccccc1)C=C(c1ccccc1)N2 (stereo not given)	-3	-12	32*	17
Cc1ccc(N(CC(=O)NCC2CCCO2)S(=O)(=O)c2ccccc2)c(C)c1 (stereo not given)	0	14*	-40	2
COc1ccc(CNC(=O)CN2C(=O)C(C)N(c3ccc(C)cc3)C2=O)cc1 (stereo not given)	-1	12*	-8	8
O=C(CSc1nnc(SCc2ccccc2)s1)N/N=C/c1ccc(Cl)cc1Cl	-3	-4	-6	17
O=C(NNC(=S)Nc1ccccc1)Nc1ccccc1	-6	-8	23*	35*
Cc1cc(=O)[nH]c(SCC(=O)Nc2ccc(Br)cn2)n1	2	13*	-35	-11
Cc1cc(NC(=O)c2cc(-c3ccccn3)nc3ccc(Br)cc23)no1	-2	1	-3	9
Cc1cccc(-c2cc(C(=O)Nc3ccncc3)c3ccccc3n2)c1	21*	12*	-43	-118
CCCN(CC(=O)Nc1ccccc1C)C(=O)COC(=O)c1cnc(C)cn1	1	10*	-28	-4
O=C(c1ccc(OC2CCN(Cc3ccc(F)cc3)CC2)cc1)N1CCCC1	0	10*	-38	2
O=C(Nc1ccc(Cl)cc1)c1cc2c(cc1O)[nH]c1ccccc12	6	14*	-50	-28
CC1(C)C(c2cccs2)=NC(c2ccccc2)N1O (stereo not given)	-3	5	-14	14
COc1cc2[nH]c3c(=O)n4c(nc3c2cc1OC)SCCC4	0	9.9*	-25	1
O=C(COC(=O)CCc1ccccc1)NC1CCS(=O)(=O)C1 (stereo not given)	-4	0	1	23
O=C(CN1C(=O)NC2(CCCC2)C1=O)N1CCN(S(=O)(=O)c2ccccc2[N+](=O)[O-])CC1	1	9.5*	-7	-6
Cc1cccc(NC(=O)CSc2nnc(CNC(=O)c3ccco3)n2C)c1C	-4	1	5	21
CCOc1ncccc1C(=O)NCC(c1ccccc1)N(C)C (stereo not given)	7	1	-14	-36
Cc1cccc(OCCCC(=O)Nc2nc3ccccc3[nH]2)c1	0	10*	-29	0
SMILES	MOR-DOR ag	HTR5A ag ctr	HTR5A inv ctr	OPRM1-OPRD1 inv
CCOc1ccc2ccccc2c1/C=N/NC(=O)CC1(C)OCCCO1	-1	11	-17	5
CC(C)n1nc(C(=O)OCC(=O)c2c[nH]c3ccccc23)c2ccccc2c1=O	3	10*	-32	-17
O=c1[nH]cnc2c1c(-c1ccccc1)cn2-c1cccc(Cl)c1	5	10*	-21	-28
Cc1cc(F)ccc1S(=O)(=O)N1CCCOC1CNC(=O)C(=O)NC1CCCC1 (stereo not given)	-1	4	-16	3
Cc1ccc2nc(N3CCN(c4cccc(C)c4C)CC3)c3nnnn3c2c1	-2	5	-14	11
CC(NCCC1(C(C)C)CCOC(C)(C)C1)c1cccs1 (stereo not given)	-1	-2	2	7
CC(=O)Nc1nonc1NC(C)=O	0	-2	6	0
COc1ccccc1C(C)NCC(=O)Nc1c(F)cccc1F (stereo not given)	0	-2	5	3
O=C(c1cccc(C(F)(F)F)c1)C1CCCN(Cc2cccc(OCCO)c2)C1 (stereo not given)	2	13*	-33	-10
CCN(c1ccccc1)S(=O)(=O)c1ccc(Cl)c(NC(=O)c2ccc(=O)[nH]n2)c1	4	12*	-30	-15
CO/C=C\C=C/c1nnn(-c2ccc(Cl)cc2)n1	-3	2	2	14
COCCn1c(SCC(=O)NC2CCCCC2)nnc1-c1ccncc1	-1	-2	5	3
CCCCC(NC(=O)Cc1c(C)c2cc3c(-c4ccccc4)coc3c(C)c2oc1=O)C(=O)O (stereo not given)	-2	-3	12	8
NCc1cc2c3c(c1)CCCN3CCC2	-2	4	-15	12
Cc1c(/C=N\NC(=O)c2csc3ccccc23)cnn1C	-1	11*	-50	3
C/C(=N\N=C1\NC(=O)CC(C(=O)O)S1)c1ccc(F)cc1 (stereo not given)	1	-1	3	-4
Nc1nc(CSC(=S)N2CCOCC2)nc(Nc2ccc(F)cc2)n1	-2	1	-16	13
Cn1c(=O)c([N+](=O)[O-])c(Cl)c2ccccc21	-8	-5	13	37*
Cc1ccc2nc(Cl)c3nnnn3c2c1	-7	0	0	38*
CCn1c(O)c(/C=N/N=C/c2ccc(OC)cc2)c2cc(C3=NNC(=O)CC3)ccc21	-1	5	14	7
CCOc1ccc(-c2nonc2NC(=O)c2ccco2)cc1OCC	1	13*	-5	-6
CCOC(=O)C1CCCN(CCc2ccccc2)C1 (stereo not given)	-1	0	6	3
FC(F)(F)c1ccc(/C=N/n2c(C3CCCCC3)n[nH]c2=S)cc1	11	-6	24	-55
CCCCn1nc(CC(=O)NCCN(CC)CC)c2ccccc2c1=O	0	0	25	-2
CC[C@]12c3[nH]c4cc(-c5ccco5)ccc4c3CCN1C(=O)[C@@H](CC(=O)NCc1cccc(C(F)(F)F)c1)C[C@@H]2C(=O)N1CCN(C(=O)c2ccco2)CC1	0	3.5*	-12	-1
SMILES	MOR-DOR ag	HTR5A ag ctr	HTR5A inv ctr	OPRM1-OPRD1 inv
COc1ccc(Cl)cc1S(=O)(=O)N1CCCC1=O	-2	-2	6	10
CC(=O)Nc1ccc(NC(=O)C(C)OC(=O)c2ccc3[nH]c(C)c(C)c3c2)cc1 (stereo not given)	-1	3	-10	6
COc1ccc(CC(=O)Nc2ccc(-c3nc4cc(C)ccc4o3)c(O)c2)cc1OC	1	14*	5	-3
COc1cc(/C=C/C(=O)OCC(=O)c2ccc(S(=O)(=O)N3CCCCC3)cc2)cc(OC)c1OC	-4	6	-15	18
CCCNC(=S)N1CCN(Cc2ccc3c(c2)OCO3)CC1	1	12*	-28	-5
COc1cc(Cl)c(C)cc1NC(=O)CNC(C)c1ccccc1OC (stereo not given)	-1	10*	9	3
CCOC(=O)C=Nc1c(N)n(C)c(=O)n(C)c1=O	-5	-3	-15	26
